High-throughput results deposited in PubChem BioAssay by National Center for Advancing Translational Sciences (NCATS).
An excerpt weighted towards active compounds, which were near 4.7% of everything screened.
D1 antagonist: Antagonist of Human D 1 Dopamine Receptor: qHTS | D(1A) dopamine receptor (Homo sapiens), P21728 | HEK293 TREx D1 cells, calcium flux, dopamine EC80; stronger effect = lower value | activity change, negative = inhibition, % at 10 µM | actives 3.2% (n = 360,000); in the data active = activity change below about -30%; note: % is set by controls: 0 for no effect and ±100 for the full control effect
Target sequence (P21728 whole entry, looked up): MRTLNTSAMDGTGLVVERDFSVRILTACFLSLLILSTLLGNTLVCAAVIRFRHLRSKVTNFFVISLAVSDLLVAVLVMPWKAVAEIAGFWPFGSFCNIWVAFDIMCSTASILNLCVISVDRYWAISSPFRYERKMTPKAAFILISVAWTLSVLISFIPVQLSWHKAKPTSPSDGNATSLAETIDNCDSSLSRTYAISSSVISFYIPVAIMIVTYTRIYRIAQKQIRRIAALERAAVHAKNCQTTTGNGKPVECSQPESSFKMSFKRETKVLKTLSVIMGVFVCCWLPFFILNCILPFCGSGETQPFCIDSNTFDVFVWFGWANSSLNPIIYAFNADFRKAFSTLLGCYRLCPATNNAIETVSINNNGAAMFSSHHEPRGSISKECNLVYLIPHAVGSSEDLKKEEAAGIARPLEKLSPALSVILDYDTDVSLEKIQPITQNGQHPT
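Calcium flux readout: force-coupled, inducible Hek293 Trex D1 line, cells induced overnight at 30 C with tetracycline, dye-loaded 30–90 min at RT. Antagonism scored against EC80 dopamine challenge given 180 s after compound.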
TRHR PAM: qHTS for Small Molecule Agonists and Allosteric Enhancers of Human TRH Receptor: Primary Screen for Enhancers | Thyrotropin-releasing hormone receptor (Homo sapiens), P34981 | TRHR cells, fluo-8 calcium fluorescence, EC20 TRH enhancement | enhancement, % at 2 µM | actives 0.66% (n = 360,000) | AID 493056, 2011; in the data active = enhancement above about 30%; note: 0% is about no effect
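Enhancer read-out: after compound pinning and an initial kinetic agonist-mode read, an EC20 of TRH (10 nM final) was injected and fluo-8 calcium signal (Ex 480/Em 530) followed at 1 s/cycle for 100 cycles in TRHR-expressing cells.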
D1 agonist: Allosteric Agonists of the Human D1 Dopamine Receptor: qHTS. D(1A) dopamine receptor (Homo sapiens), P21728. HEK293 T-REx D1 cells, calcium flux, agonist mode. activation, % at 2 µM. actives 1% (n = 360,000). AID 504660, 2011; note: 0% is about no effect
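Inducible HEK293 T-REx D1 cells, force-coupled to calcium signalling, were plated at 4000 cells/well with tetracycline and held overnight at 30 C. After no-wash calcium dye loading, compound-evoked calcium rise over 180 s flagged agonists.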
TRHR ag: qHTS for Small Molecule Agonists and Allosteric Enhancers of Human TRH Receptor: Primary Screen for Agonists. AID 493084, 2011. TRHR cells, calcium flux fluo-8, FDSS agonist mode. actives 0.18% (n = 360,000). activation, % at 2 µM; note: 0% is about no effect
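Steps: seed TRHR cells overnight; add fluo-8 no-wash Ca dye, RT 30 min–1.5 h; record 10 s baseline; pin-transfer compounds; monitor fluorescence 1 cycle/s for the agonist window. Calcium increases flag candidate agonists.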
D1 PAM: Potentiators of Human D1 Dopamine Receptor: qHTS | actives 0.036% (n = 360,000) | D(1A) dopamine receptor (Homo sapiens), P21728 | potentiation, % at 10 µM | AID 504651, 2011 | HEK293 TREx D1 cells, calcium flux, dopamine EC20 potentiation; in the data active = potentiation above about 30%; note: 0% is about no effect
Numbers without * were called inactive; . = no result shown. Cut-off read from the data, not from the text of the source, unless noted: active = activation above about 30%; inactive = the rest.

SMILES | D1 antagonist | TRHR PAM | D1 agonist | TRHR ag | D1 PAM
COc1ccccc1N1CCN(C2CCCCC2NS(=O)(=O)c2ccccc2)CC1 (configuration not stated) | 29 | 3 | 1 | 0 | 3
CN(C)S(=O)(=O)c1ccc2c(c1)N(CC(=O)Nc1cccc(C(F)(F)F)c1)C(=O)CS2 | 18 | -2 | 2 | 0 | 0
CCC(=O)Nc1nc2n(n1)C(c1ccc(OC)cc1)C=C(c1ccccc1)N2 (configuration not stated) | -3 | -3 | 69* | 0 | -2
CCOC(=O)N1CCN(C(=O)c2ccc3c(c2)N(Cc2ccccc2F)C(=O)c2ccccc2S3(=O)=O)CC1 | 2 | -9 | 1 | 0 | -3
C=CCOc1ccc(CN(C)c2ccc(S(=O)(=O)N3CCN(C)CC3)cc2[N+](=O)[O-])cc1 | -36* | -3 | 14 | 2 | -18
O=C(O)CC1(CC(=O)Nc2ccc3ccccc3c2)CCCCC1 | 12 | 0 | 1 | 0 | -5
O=c1[nH]c2ccccc2nc1/C=C/c1ccccc1 | -7 | 1 | 4 | 2 | -6
O=C(c1cccs1)c1cn(CCOc2ccc(F)cc2)c2ccccc12 | 29 | 4 | 35* | 0 | -5
CSc1ccccc1NC(=O)CN(C)Cc1ccc(Br)cc1 | 13 | -3 | 8 | 0 | -6
CN(N)c1nc(C(F)(F)F)nc2ccccc12 | -3 | 0 | -1 | 0 | 3
Cc1cc(C)c(NC(=O)C2CCCN2C)c(C)c1 (configuration not stated) | -35* | -6 | 2 | 1 | -10
Clc1ccc(CN(CC2CCCO2)C(c2cccs2)c2nnnn2C2CCCC2)cc1 (configuration not stated) | -53* | 4 | 3 | 0 | -22
CCC1CCCCN1C(=O)CCn1ccnc1 (configuration not stated) | 6 | 32* | 5 | 0 | 4
CCOC(=O)COc1ccc2c(=O)c(-c3ccc(OC)c(OC)c3)c(C(=O)OCC)oc2c1 | -45* | -5 | -1 | -1 | -5
CCSc1nnc(NC(=O)C2C3C=CC(C3)C2C(=O)O)s1 (configuration not stated) | -46* | 6 | 3 | 1 | -10
CC(C)c1ccc(Cc2cnc(NC(=O)c3ccc4c(c3)CC(c3ccccc3)OC4=O)s2)cc1 (configuration not stated) | 7 | -7 | 0 | 0 | 2
COc1ccc(OC)c(/C=C2\SC(=S)N(C(C(=O)O)c3ccccc3)C2=O)c1 (configuration not stated) | -2 | 4 | 35* | -1 | -2
O=S(=O)(NCCc1cn2ccsc2n1)c1ccc(Cl)cc1 | -8 | -4 | 1 | -1 | -3
CCCOc1ccc(CNC(=O)Cn2cc3c(n2)-c2c(oc(C(=O)N4CCOCC4)c2C)CC3)cc1 | -9 | -2 | 5 | 0 | -2
O=C1CCCN1CCCN1CC(C(=O)N(CCO)Cc2ccccc2)CCC1=O (configuration not stated) | -5 | -1 | 1 | 0 | -1
Cc1ccc(-n2c(SCC(=O)OC(C)C)nnc2-c2ccncc2)cc1 | 8 | -1 | 38* | 0 | 4
CCc1nnc(NC(=O)C(C)N2C(=O)C3C4C=CC(C4)C3C2=O)s1 (configuration not stated) | -43* | 7 | 1 | 0 | 0
N#Cc1ccccc1COC(=O)c1ccc2c(c1)OCO2 | -42* | 3 | 3 | 0 | -2
CC(CCc1ccc(O)cc1)NCCC(c1ccccc1)c1ccccc1 (configuration not stated) | -28 | -6 | 87* | 5 | -11
COC(=O)c1c(C)[nH]c(C=Nc2ccc(OC)cc2)c1C | 4 | 38* | 0 | 0 | 0
SMILES | D1 antagonist | TRHR PAM | D1 agonist | TRHR ag | D1 PAM
CCCNC(=O)OC[C@H]1O[C@H](CCO/N=C/C[C@@H]2C=C[C@H](OC(C)=O)[C@@H](COC(C)=O)O2)C=C[C@@H]1Oc1ccc(OC)cc1 | -30* | 1 | 4 | 0 | -5
CSc1ncc(C(=O)Nc2ccccc2F)c(-c2ccccc2)n1 | -2 | -1 | 2 | 0 | -5
Cc1ccc(Cl)cc1NC(=S)N(CCCN1CCOCC1)Cc1ccco1 | -52* | 0 | 3 | 0 | -12
O=C(NC1CCCC1)c1cc(-c2cccs2)on1 | -42* | 0 | 2 | 0 | 2
Cn1c(N)c(C(=O)N/N=C/c2ccccc2)sc1=S | -13 | 36* | 4 | 0 | -6
CCCCNC(=O)C1CCN(S(=O)(=O)c2ccc3c(ccn3CC)c2)CC1 | 2 | 5 | -1 | 0 | -2
O=C(NC1CCCC1)c1cc(-c2ccccc2O)on1 | -2 | -23 | 0 | 0 | -5
COc1cccc2c1cc1c(=O)n(CC(=O)NCCCc3ccccc3)nc(C)n12 | -39* | 0 | 2 | 0 | 5
Cc1ccc2nc(N3CCN(C(=O)c4ccc(F)cc4)CC3)c(C#N)cc2c1 | -46* | -5 | -3 | 0 | 0
O=C(NCCCN1CCCCC1)c1ccc2c(=O)n(CCc3ccccc3)c(=O)[nH]c2c1 | -46* | 1 | 1 | 1 | -8
COc1cc2c(C(=O)NCCCN3CCN(c4cccc(Cl)c4)CC3)cn(C)c(=O)c2cc1OC | 10 | 3 | -1 | 1 | -5
COC(=O)C(Sc1nc(C)cc(C)c1C#N)c1ccccc1 (configuration not stated) | -32* | -5 | 6 | -1 | -7
O=C1c2ccccc2C(Nc2cccnc2)N1Cc1ccccc1Cl (configuration not stated) | -12 | 33* | 1 | -1 | -5
COc1ccccc1OCCn1c(NC(=O)c2ccccc2Cl)nc2ccccc21 | -4 | 7 | -1 | 0 | -1
COc1cc(OC)cc(C(=O)NCCn2ccc3ccccc32)c1 | -16 | -3 | 3 | -1 | -5
Cc1[nH]n(-c2ccccc2)c(=O)c1N=Nc1ccccc1O | -17 | -3 | 32* | 11 | -4
CCOc1ccccc1C(=O)Nc1ccc(C(=O)c2ccccc2)cc1 | -13 | -11 | 9 | -2 | -5
COc1ccc(C(=O)NCc2cc(C)nc3ccccc23)cc1OC | -8 | 2 | 7 | 0 | 5
Cc1cccc(Oc2ccc(NC(=O)C3=CC=CN4CCS(=O)(=O)N=C34)cc2)c1 | -36* | -4 | 13 | 0 | -9
Clc1ccccc1OCc1nnc(-c2ccccc2Br)o1 | -4 | -8 | 3 | 0 | -2
COc1ccc(/C=C(\C#N)C(=O)NCc2cccs2)cc1OC | -34* | 26 | 0 | -1 | 0
